Our source for the inhibition values is PubChem BioAssay AID1486 (The Scripps Research Institute Molecular Screening Center, 2009).

Several values for one entry are separate records, joined by “and”; a condition that tells them apart may be missing. Identical values can stand only once. Screen size: about 220,000 compounds; about 2,400 (1.1%) were called active. This is one part of a sample in which actives are shown more often than they occur. Unmarked numbers belong to inactive results.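 How the source made its calls: active means inhibition above a per-campaign cutoff, the mean inhibition of all tested compounds plus 3 SD (cut at about 27% in these data); inactive means the rest.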

This assay can be described thus: growth loss in parental Ba/F3 cells – cell-based, murine pro-B, CellTiter-Glo luminescence, counter-screen for JAK2V617F inhibitor project (AID 1486).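 Further: 0% = DMSO wells and 100% = JAK Inhibitor I control wells.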 Conditions: Ba/F3 parental viability, CellTiter-Glo ATP luminescence; at 5.6 µM; hits give high values.
On to `O=[N+]([O-])c1cccc(Nc2c3ccccc3nc3ccccc23)c1`, for which the inhibition was 2.06%.

Take `CCCCNC(=O)OCCSCCS(=O)(=O)c1ccc(Cl)cc1`: the inhibition was -2.09%.

Consider `Nc1scc[n+]1Cc1cccc2cccnc12`, for which the inhibition was -7.17%.

On to `Cn1ncc2c(NNC(=O)Cc3cccc4ccccc34)ncnc21`, for which the inhibition is 6.49%.

For the compound `CC(NC(=O)c1cccc2ccccc12)c1ccc2c(c1)CCCC2` (configuration not stated), the inhibition was 46.5% (active).

As for `Cc1ccc(C(=O)COc2cccc(NC(=O)c3ccco3)c2)cc1`, the inhibition was 95.5% (active).

Turning to `Cc1cc(OCCN2CCCC2)cc(C(C)C)c1`, the inhibition is 93.8% (active).

Consider `Cc1ccc(-c2cc(=O)c3ccc(Cl)cc3[nH]2)cc1`, for which the inhibition is -0.93%.

Take `COc1ccc(Br)cc1CN(C)CC(=O)Nc1cc([N+](=O)[O-])ccc1OC`: the inhibition was -2.62%.

Consider `CCN(CC)c1ccc(NC(=O)c2ccc(Cl)nc2)cc1`, for which the inhibition is 72.5% (active).

As to `Cc1ccccc1NC(=O)CN1C(=O)N/C(=C\c2cccn2-c2cccc(C(=O)O)c2)C1=O`, the inhibition was 7.07%.

Take `CC[n+]1c(C)n(-c2ccccc2)c2ccc(NC(C)=O)cc21`: the inhibition was 57.7% (active).

In the case of `O=c1c2ccccc2nc2n1C(CSCc1cccc(C(F)(F)F)c1)CS2` (configuration not stated), the inhibition is 17.3%.

As to `O=C(N/N=C/c1c[nH]c2ccccc12)c1cc2ccccc2o1`, the inhibition was -2.26%.

Take `Cc1cccc(NC(=O)COc2ccccc2C)n1`: the inhibition was 83.3% (active).

Turning to `COn1c(=O)c(=O)n(OC)c2ccccc21`, the inhibition was 3.35%.

As to `Cc1ccc(C(C)C)cc1OCCN1CCCC1`, the inhibition was 5.38%.

`CCOC(=O)c1ccc(NC(=S)N2CCCC2)cc1`: the inhibition was 0.86%.

In the case of `CC(C)CCN1CCN(Cc2cn[nH]c2C2CCCCC2)CC1CCO` (configuration not stated), the inhibition is 5.24%.

`CC(=O)Nc1ccc(Nc2c3ccccc3nc3ccccc23)cc1`: the inhibition was 97.3% (active).

In the case of `CC1(C)CC(N2CCN(C(c3ccccc3)c3ccccc3)CC2)=CC(=[N+]2CCCCC2)C1`, the inhibition was 88.5% (active).

Take `CC(=O)Nc1cccc(OCC(=O)/C=C2\N(C)c3ccccc3C2(C)C)c1`: the inhibition is 44.2% (active).

`Cc1cccc(NC(=O)c2sc(-c3ccccc3)nc2-c2ccc([N+](=O)[O-])cc2)c1`: the inhibition was 2.68%.

For `COc1cc(OC)c(OC)cc1/C=N/Nc1ncnc2c1[nH]c1ccc(C)cc12`, the inhibition was -0.75%.

Turning to `Cc1ccc(S(=O)(=O)Nc2ccc3ncccc3c2)cc1`, the inhibition is 37.5% (active).

In the case of `Brc1ccc2ncnc(NCc3cccnc3)c2c1`, the inhibition was -4.51%.

Regarding `CCOc1ccc(S(=O)(=O)Nc2ccc(S(=O)(=O)Nc3cc(OC)ccc3OC)cc2)cc1`, the inhibition was 5.24%.

Regarding `CCOC(=O)c1cc(-c2nnc(-c3cc(OC)c(OC)c(OC)c3)o2)c(C)nc1C`, the inhibition was 3.72%.

Regarding `CCOC(=O)C1CCN(C(=O)/C=C/c2cc(OC)c(OC)c(OC)c2)CC1`, the inhibition was 2%.

As for `CCOC(=O)c1[nH]c2c(c1C)C(=O)CC(c1ccc(N(C)C)cc1)C2` (configuration not stated), the inhibition was 4.47%.

On to `CN1CCN(C(=O)CCc2nc(-c3ccc(Cl)cc3)no2)CC1`, for which the inhibition is 5.12%.

In the case of `CCOc1ccc(N2C(=O)CC(N(O)c3ccccc3)C2=O)cc1` (configuration not stated), the inhibition was -1.11%.

On to `COC(=O)C1=C(NC(=O)C(C)(C)C)CCS1`, for which the inhibition is -0.46%.

With `CCOC(=O)CSC1=C(C#N)C(c2sccc2C)CC(=O)N1` (configuration not stated), the inhibition was 81.7% (active).

`COC(=O)[C@H](Cc1ccccc1)NC(=O)[C@@H]1C[C@H]1[C@@H](NC(=O)OCc1ccccc1)c1ccccc1`: the inhibition is 1.6%.

In the case of `N#C/C(=C\c1ccc(N2CCOCC2)o1)C(=O)N1CCOCC1`, the inhibition is 4.08%.

As to `CCOc1ccc(-c2n[nH]c(C)c2-c2ccccn2)c(O)c1`, the inhibition was 5.9%.

On to `COc1ccc(CCNS(=O)(=O)c2ccc(C(=O)NCc3ccco3)cc2)cc1OC`, for which the inhibition was 3.88%.

Consider `Cc1cc(C)c(NC(=O)CN2CCOCCOCCOCCOCC2)c(C)c1`, for which the inhibition is 2.62%.

In the case of `Cc1cc(N/N=C\c2ccc(Br)cc2)nc(-n2nc(C)cc2C)n1`, the inhibition was 0.24%.

In the case of `COc1ccccc1NC1=NC2(CCCC2)N=C(N)N1`, the inhibition is 10.5%.

As to `Cc1ccc(NC(=O)Nc2ccccc2)c(Br)c1`, the inhibition was 5.76%.

Regarding `CCOC(=O)C1(S(=O)(=O)c2ccccc2)CCN(Cc2ccccc2)CC1`, the inhibition is 8.01%.

Take `Cc1ccc(OCC(=O)N/N=C/c2ccncc2)cc1`: the inhibition is -0.78%.

For the compound `CCCCC(NC(=O)c1cccc(Br)c1)C(=O)O` (configuration not stated), the inhibition was 0.6%.

In the case of `O=C(Nc1ccccc1Cl)c1ccc2nsnc2c1`, the inhibition is 9.68%.

In the case of `CCN1CCN(CCNC(=O)c2ccc(/C=C3/Sc4ccccc4N(Cc4cccc(C)c4)C3=O)cc2)CC1`, the inhibition was 13.1%.

Consider `CCCCNS(=O)(=O)c1ccc(S(=O)(=O)n2cnc3ccccc32)cc1`, for which the inhibition was 1.68%.

For `COc1cc(/C=C2/C(=O)ON=C2C)ccc1OCc1cccc(F)c1`, the inhibition is 59.9% (active).

Turning to `COc1cc2c(cc1OC)CN(C(=O)c1cc(=O)c3ccccc3o1)CC2`, the inhibition was 24.8%.

Take `O=C(CSc1nc2cc3c(cc2c(=O)n1CCC1=CCCCC1)OCO3)NCc1ccco1`: the inhibition is 33.2% (active).

In the case of `Cc1ccc(OCC(=O)N/N=C\c2ccco2)c(C)c1`, the inhibition was -2.78%.

Take `CCOc1ccc(N2C(=O)CN(c3cccc4ccccc34)C2=S)cc1`: the inhibition was 80.4% (active).

For `O=C(Nc1cccc(F)c1)c1ccc(S(=O)(=O)N2CCCC2)cc1`, the inhibition was 7.79%.

On to `N#Cc1ccccc1NC(=O)c1cccc(COc2ccc(Cl)cc2Cl)c1`, for which the inhibition is 1.93%.

`COC(=O)c1ccc(NC(=S)Nc2cccc(C)n2)cc1`: the inhibition is -3.59%.

With `O=C(c1cncc(Br)c1)N1CCN(c2ccc([N+](=O)[O-])cc2)CC1`, the inhibition is 6.79%.

On to `Cc1cc(/C=N/Nc2ccc([N+](=O)[O-])cn2)c(C)n1-c1cccc(C(=O)O)c1`, for which the inhibition is -1.49%.

Regarding `CN(C)/C(CN1CCCCC1)=C1\N=C(c2ccccc2)OC1=O`, the inhibition is 7.38%.

For the compound `Cc1ccnc(NC(=O)c2ccc(NC(=O)c3ccco3)cc2)c1`, the inhibition was -0.11%.

For the compound `COc1ccc2nc(Nc3nc(-c4cc5ccccc5oc4=O)cs3)sc2c1`, the inhibition is 6.64%.

Regarding `Cc1ccc(OCC(=O)Nc2ccc(S(=O)(=O)Nc3ccccn3)cc2)cc1`, the inhibition is 0.56%.

`CSC1=NCCN1C(=O)Cc1cccc2ccccc12`: the inhibition was 2.66%.

As for `COC(=O)COc1ccc(S(=O)(=O)Nc2ccc(NC(C)=O)cc2)cc1`, the inhibition was 3.84%.

Consider `CCOC(=O)c1[nH]c2c(c1-c1ccccc1)C(=O)CC(c1ccc(Cl)cc1)C2` (configuration not stated), for which the inhibition is 8.29%.

`CCCCCn1c(=O)c(C(=O)OCC)c(Cl)c2ccccc21`: the inhibition was -3.36%.

On to `CCOC(=O)c1ccc(NC(=O)CSc2ncccn2)cc1`, for which the inhibition was 0.67%.

On to `COc1ccc(NC(=O)Nc2ccc3nc(C)c(C)nc3c2)cc1`, for which the inhibition is 1.19%.

As for `COC(=O)c1ccc(CN2CCN(CCCc3ccccc3)C(CCO)C2)cc1` (configuration not stated), the inhibition is 4.68%.

In the case of `O=C(NC(Nc1nc2ccc([N+](=O)[O-])cc2s1)(C(F)(F)F)C(F)(F)F)c1ccccc1`, the inhibition was 53.4% (active).

Turning to `COc1cc(OC)cc(C(=O)NCC(=O)OCc2csc(-c3ccccc3)n2)c1`, the inhibition was 10.9%.

As to `Cc1ccc(OC(=O)c2c(C)nn(-c3ccccc3)c2C)cc1`, the inhibition is -2.11%.

As to `Cc1ccc2cc(/C=N/NC(=O)[C@@H]3CCCN3)c(Cl)nc2c1`, the inhibition is 0.27%.

On to `Cc1ccc2nc(C)cc(N/N=C/c3ccc(F)cc3)c2c1`, for which the inhibition was 8.42%.

Consider `Cc1cc(Oc2ccccc2)nc(N2CCOCC2)n1`, for which the inhibition was 2.47%.

As to `COc1ccccc1C(=O)Nc1nc2nc(-c3ccccc3)cc(=O)n2[nH]1`, the inhibition is 2.81%.

For `COc1ccccc1C1C2=C(COC2=O)Nc2cc3c(cc21)OCO3` (configuration not stated), the inhibition was 80.4% (active).

In the case of `O=C(Nn1c(SCc2ccc([N+](=O)[O-])cc2)nc2ccccc2c1=O)c1ccc(F)cc1`, the inhibition was -1.55%.

As for `O=C1CCCCC1C(=O)c1ccccc1` (configuration not stated), the inhibition is 0.06%.

In the case of `CSCCNCc1cn(-c2ccc(F)cc2F)nc1-c1ccccc1C`, the inhibition is 5.07%.

As for `Cc1c(NC(=O)CSc2nnnn2-c2ccc(C(=O)O)cc2)c(=O)n(-c2ccccc2)n1C`, the inhibition was 9.83%.

Turning to `Cc1cc(C)n(-c2cc(Oc3ccccc3)ncn2)n1`, the inhibition was 4.63%.

Regarding `O=C(Nc1cccc(S(=O)(=O)NC2=NCCC2)c1)C1CCCCC1`, the inhibition was -1.01%.

Regarding `CC(=O)Nc1nc(N(C)C)nc(N(C)C)n1`, the inhibition is 2.27%.

For `c1ccc(-n2ncc3c(N4CCCC4)ncnc32)cc1`, the inhibition is 2.78%.

In the case of `CCCc1nnc(SCC(=O)N2C(C)CCCC2C)n1CC` (configuration not stated), the inhibition is 2.43%.

For `Cc1ncoc1C(=O)N1CCCC(C(=O)c2ccc3c4c(cccc24)CC3)C1` (configuration not stated), the inhibition is 5.56%.

As to `Cc1cc(C(=O)CSc2nc(N)cc(=O)[nH]2)c(C)n1-c1cccc(F)c1`, the inhibition was 4.66%.

Turning to `CCCOC(=O)c1[nH]c2c(c1C)C(=O)CC(c1cccs1)C2` (configuration not stated), the inhibition was 75.9% (active).

Consider `Cc1cc2c(cc1C)[n+](C)cn2CC(O)COCC1CC=CCC1` (configuration not stated), for which the inhibition is 77.5% (active).

For the compound `Cc1ccc(C(=O)C[n+]2cc(-c3ccccc3)n3c2CCCCC3)cc1`, the inhibition was 70.7% (active) and 65.4% (active).

As for `CC1=NOC(=O)/C1=C\c1ccccc1`, the inhibition was -2.02%.

In the case of `COC(=O)c1ccc(/C=N/N2C(C)CCCC2C)cc1` (configuration not stated), the inhibition was -0.91%.

For `Fc1ccc2[nH]c3c(N4CCN(Cc5ccc6c(c5)OCO6)CC4)ncnc3c2c1`, the inhibition is 43.4% (active).

Turning to `C=CCOCCN(C)C1=NS(=O)(=O)c2ccccc21`, the inhibition is 3.69%.

For the compound `Cc1cccc(NC(=S)N2CCCC(c3nc4ccccc4[nH]3)C2)c1` (configuration not stated), the inhibition is 5.36%.

In the case of `CC(C)Nc1nnc(SCC(=O)/C=C2\N(C)c3ccccc3C2(C)C)s1`, the inhibition was 0.74%.
